In PubChem BioAssay AID1159580 (chemical genetic matrix, 2015):
Out of some 5,500 compounds screened, about 2,000 (36%) were called active. Another 18% or so got no clear call; they are omitted. Cut-off read from the data, not from the text of the source: active = normalized growth mostly below about 0.91 (no sharp cut-off); inconclusive = no clear call, values can overlap the other calls; inactive = mostly above about 0.92. The list shows a part of the results.

Experiment: chemical genetic growth profiling, strain panel (AID 1159580);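 note: tested at 20 µM; growth read once vehicle control cultures reached saturation at 30 °C; 1 = growth at the plate median or of vehicle wells; lower values mean less growth of the strain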
Conditions: S. cerevisiae deletion strains, growth OD

Measured: normalized growth

N#Cc1cc(I)c(C#N)c(I)c1
active: locus YAL013W, strain DEP1, stronger effect = lower value 0.765 | locus YBR229C, strain ROT2, stronger effect = lower value 0.771 | locus YDL101C, strain DUN1, stronger effect = lower value 0.72 | locus YDR150W, strain NUM1, stronger effect = lower value 0.782 | locus YGR078C, strain PAC10, stronger effect = lower value 0.693 | locus YHR087W, strain rtc3, stronger effect = lower value 0.737 | locus YJR043C, strain POL32, stronger effect = lower value 0.777 | locus YJR075W, strain HOC1, stronger effect = lower value 0.693 | locus YLR058C, strain SHM2 (second series), stronger effect = lower value 0.733 | locus YMR219W, strain ESC1, stronger effect = lower value 0.786 | locus YMR263W, strain SAP30, stronger effect = lower value 0.775 | locus YNL153C, strain GIM3, stronger effect = lower value 0.746 | locus YNL322C, strain KRE1, stronger effect = lower value 0.75 | locus YPL055C, strain LGE1, stronger effect = lower value 0.643
inactive: locus YDL134C, strain PPH21, stronger effect = lower value 0.978 | locus YEL061C, strain CIN8, stronger effect = lower value 0.981 | locus YHR030C, strain SLT2, stronger effect = lower value 0.988 | locus YKL190W, strain CNB1, stronger effect = lower value 0.973 | locus YLR039C, strain RIC1, stronger effect = lower value 0.905 | locus YLR085C, strain ARP6, stronger effect = lower value 0.949 | locus YLR262C, strain YPT6, stronger effect = lower value 0.94 | locus YML094W, strain GIM5, stronger effect = lower value 0.98 | locus YMR307W, strain GAS1, stronger effect = lower value 0.961 | locus YNL298W, strain CLA4 (second series), stronger effect = lower value 0.937 | locus YNR030W, strain Alg12, stronger effect = lower value 0.949 | locus YPL241C, strain CIN2, stronger effect = lower value 0.979 | locus YPR135W, strain CTF4, stronger effect = lower value 1.01

CC(=CC1CCC(C)C2C1=C(C)CC2O)C(=O)O (stereo not drawn)
inactive: locus YAL021C, strain ccr4, stronger effect = lower value 1.01 | locus YAL026C, strain drs2, stronger effect = lower value 1.04 | locus YAL030W, strain snc1, stronger effect = lower value 1.01 | locus YBL061C, strain skt5, stronger effect = lower value 1.02 | locus YBR009C, strain hhf1, stronger effect = lower value 1.01 | locus YBR023C, strain chs3, stronger effect = lower value 1.02 | locus YBR171W, strain sec66, stronger effect = lower value 1.02 | locus YBR231C, strain swc5, stronger effect = lower value 1.02 | locus YBR279W, strain paf1, stronger effect = lower value 1.02 | locus YCL011C, strain gbp2, stronger effect = lower value 1.02 | locus YCL016C, strain dcc1, stronger effect = lower value 1.01 | locus YCL061C, strain MRC1, stronger effect = lower value 1.02 | locus YCL069W, strain vba3, stronger effect = lower value 1.01 | locus YCR088W, strain abp1, stronger effect = lower value 1.01 | locus YDL005C, strain med2, stronger effect = lower value 1.03 | locus YDL040C, strain nat1, stronger effect = lower value 1.01 | locus YDR001C, strain nth1, stronger effect = lower value 1.01 | locus YDR069C, strain doa4, stronger effect = lower value 1 | locus YDR137W, strain rgp1, stronger effect = lower value 1.04 | locus YDR159W, strain sac3, stronger effect = lower value 1.04 | locus YDR195W, strain ref2 1.02 | locus YDR297W, strain sur2, stronger effect = lower value 1.02 | locus YDR334W, strain swr1, stronger effect = lower value 1.02 | locus YDR335W, strain msn5, stronger effect = lower value 1.02 | locus YDR392W, strain spt3, stronger effect = lower value 0.944 | locus YEL003W, strain gim4, stronger effect = lower value 1.02 | locus YEL037C, strain rad23, stronger effect = lower value 1.01 | locus YEL061C, strain CIN8 (second series), stronger effect = lower value 1.02 | locus YER015W, strain faa2, stronger effect = lower value 1.03 | locus YER016W, strain bim1, stronger effect = lower value 1.02 | locus YER111C, strain swi4, stronger effect = lower value 1.01 | locus YER155C, strain BEM2 (second series), stronger effect = lower value 1.03 | locus YFR010W, strain ubp6, stronger effect = lower value 1.03 | locus YGL167C, strain pmr1, stronger effect = lower value 1.01 | locus YGL173C, strain kem1, stronger effect = lower value 1.03 | locus YGL227W, strain vid30, stronger effect = lower value 1.01 | locus YGL240W, strain doc1, stronger effect = lower value 1.02 | locus YGL253W, strain hxk2, stronger effect = lower value 1.03 | locus YHR013C, strain ard1, stronger effect = lower value 1.03 | locus YHR027C, strain rpn1, stronger effect = lower value 1.04 | locus YHR142W, strain chs7, stronger effect = lower value 1.02 | locus YJL092W, strain hpr5, stronger effect = lower value 1.02 | locus YJL095W, strain BCK1 (second series), stronger effect = lower value 1.02 | locus YJL115W, strain asf1, stronger effect = lower value 1.02 | locus YJL129C, strain trk1, stronger effect = lower value 1.04 | locus YJL154C, strain vps35, stronger effect = lower value 1.01 | locus YJL164C, strain tpk1, stronger effect = lower value 1.01 | locus YJL166W, strain qcr8, stronger effect = lower value 1.02 | locus YKL160W, strain elf1, stronger effect = lower value 1 | locus YKR026C, strain gcn3, stronger effect = lower value 1.01 | locus YKR091W, strain srl3, stronger effect = lower value 1.02 | locus YLL001W, strain dnm1, stronger effect = lower value 1.03 | locus YLL026W, stronger effect = lower value 1.03 | locus YLL041C, strain sdh2, stronger effect = lower value 1.01 | locus YLR027C, strain aat2, stronger effect = lower value 1.02 | locus YLR221C, strain rsa3, stronger effect = lower value 1.01 | locus YLR258W, strain gsy2, stronger effect = lower value 1.01 | locus YLR262C, strain YPT6 (second series), stronger effect = lower value 1.02 | locus YLR320W, strain mms22, stronger effect = lower value 1.02 | locus YLR342W, strain FKS1, stronger effect = lower value 1.02 | locus YLR357W, strain rsc2, stronger effect = lower value 0.995 | locus YLR370C, strain arc18, stronger effect = lower value 0.997 | locus YLR384C, strain iki3, stronger effect = lower value 1.02 | locus YML120C, strain ndi1, stronger effect = lower value 1.02 | locus YMR058W, strain fet3, stronger effect = lower value 1.03 | locus YMR125W, strain sto1, stronger effect = lower value 0.987 | locus YMR129W, stronger effect = lower value 1.02 | locus YMR205C, strain PFK2, stronger effect = lower value 1.02 | locus YMR231W, strain pep5, stronger effect = lower value 1.02 | locus YNL071W, strain lat1, stronger effect = lower value 1.03 | locus YNL209W, strain ssb2, stronger effect = lower value 1.03 | locus YNL248C, strain rpa49, stronger effect = lower value 1.07 | locus YNL322C, strain KRE1 (second series), stronger effect = lower value 1.01 | locus YNR049C, strain mso1, stronger effect = lower value 1.01 | locus YOR001W, strain rrp6, stronger effect = lower value 1.04 | locus YOR070C, strain gyp1, stronger effect = lower value 1 | locus YOR080W, strain dia2, stronger effect = lower value 1.02 | locus YOR083W, strain WHI5, stronger effect = lower value 1.01 | locus YOR106W, strain vam3, stronger effect = lower value 1.01 | locus YOR265W, strain rbl2, stronger effect = lower value 1.02 | locus YOR270C, strain vph1, stronger effect = lower value 1.07 | locus YOR290C, strain snf2, stronger effect = lower value 0.989 | locus YPL051W, strain arl3, stronger effect = lower value 1.03 | locus YPL078C, strain atp4, stronger effect = lower value 1.01 | locus YPL106C, strain sse1, stronger effect = lower value 1.03 | locus YPL240C, strain hsp82, stronger effect = lower value 1.02
